Molecules are shown by their SMILES. Compounds without any hit were thinned out: in the full panel of roughly 79,000, 15% have a hit. Unmarked numbers belong to inactive results. The source made the active and inactive calls. Cut-off read from the data, not from the text of the source: active = growth inhibition above about 70%; inactive = the rest.

Growth inhibition data for nine molecules are collected here from PubChem BioAssay (NCI).

Assay [1] is described as follows: NCI Yeast Anticancer Drug Screen. Data for the rad50 strain (AID 155).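 Note: 0% = growth of vehicle-only cultures of the same strain.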 As to conditions: S. cerevisiae rad50 strain growth inhibition, active compounds read high. The gist of the method:
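Growth of the mutant yeast was measured after compound exposure and referenced to vehicle-treated cultures.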

Assay [2] is described as follows: NCI Yeast Anticancer Drug Screen. Data for the mec2-1 strain (AID 157). Conditions: S. cerevisiae mec2-1 strain, active compounds read high. The gist of the method: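 Mutant yeast (mec2-1) grown with compound; growth inhibition relative to vehicle control reported.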
Assay [3] is described as follows: NCI Yeast Anticancer Drug Screen. Data for the sgs1 mgt1 strain (AID 161).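 Note: 0% = growth of cultures given vehicle only.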 Conditions: S. cerevisiae sgs1 mgt1 strain, active compounds read high. The gist of the method:
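Percent growth inhibition was derived by comparing compound-exposed mutant yeast with vehicle-exposed cultures. The strain carries alterations in DNA damage repair.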

A short description of assay [4]: NCI Yeast Anticancer Drug Screen. Data for the cln2 rad14 strain (AID 165).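 Note: 0% = growth equal to vehicle treated cultures.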 Conditions: S. cerevisiae cln2 rad14 strain, active compounds read high. The gist of the method:
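Readout is yeast growth inhibition versus vehicle-treated controls, using a strain with cln2 and rad14 alterations exposed to compound.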

The nature of assay [5]: NCI Yeast Anticancer Drug Screen. Data for the bub3 strain (AID 167). Conditions: S. cerevisiae bub3 mutant strain, active compounds read high. The method, boiled down:
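Whole-cell yeast assay. The mutant strain was incubated with compounds, and growth inhibition was determined by comparison with vehicle-treated cells.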

Assay [6] is described as follows: NCI Yeast Anticancer Drug Screen. Data for the mlh1 rad18 strain (AID 175). As to conditions: S. cerevisiae mlh1 rad18 strain growth inhibition, active compounds read high. The gist of the method: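 Genetically defined yeast (DNA repair-deficient) exposed to compounds; growth inhibition determined relative to vehicle.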
Setting [7] is: at 5.0 µM (retest, dose inferred, filed as 0.5).
[8] abbreviates: at 50.0 µM (retest, dose inferred, filed as 5.0).

Turning to `CCCC12C=C(OC)C(=O)C=C1OC(c1ccc3c(c1)OCO3)C2C` (configuration not stated), the growth inhibition was 0% in assay [1] (setting [7]); 55% in assay [1] (setting [8]); 43.9% in assay [1] (at 50.0 µM); -2% in assay [2] (setting [7]); 81% (active) in assay [2] (setting [8]); 70.8% (active) in assay [2] (at 50.0 µM). Further, the growth inhibition in assay [3] (setting [7]) was 0%; in assay [3] (setting [8]) it was 86% (active); in assay [3] (at 50.0 µM), 80.8% (active); in assay [4] (setting [7]) it was -6%; in assay [4] (setting [8]), 53%; in assay [4] (at 50.0 µM), 64.8%. The growth inhibition in assay [5] (setting [7]) is 19%; in assay [5] (setting [8]) it was 89% (active); in assay [5] (at 50.0 µM), 79.3% (active); in assay [6] (setting [7]) it was -4%; in assay [6] (setting [8]) it was 70% (active); in assay [6] (at 50.0 µM) it was 55.1%.
Take `CCC(=O)Oc1ccc(-c2ccccc2)cc1Cl`: the growth inhibition was -3% in assay [1] (setting [7]); 98% (active) in assay [1] (setting [8]); 97% (active) in assay [1] (at 50.0 µM); -3% in assay [2] (setting [7]); 99% (active) in assay [2] (setting [8]); 98.2% (active) in assay [2] (at 50.0 µM). Also, the growth inhibition is -2% in assay [3] (setting [7]); 96% (active) in assay [3] (setting [8]); 97.5% (active) in assay [3] (at 50.0 µM); -2% in assay [4] (setting [7]); 98% (active) in assay [4] (setting [8]); 96% (active) in assay [4] (at 50.0 µM). In addition, the growth inhibition in assay [5] (setting [7]) is 14%; in assay [5] (setting [8]), 99% (active); in assay [5] (at 50.0 µM), 98.8% (active); in assay [6] (setting [7]) it was 0%; in assay [6] (setting [8]), 98% (active); in assay [6] (at 50.0 µM), 98.2% (active).
`CCC1CCC2=C(C1)C(=O)c1ccccc1C2=O` (configuration not stated): the growth inhibition in assay [1] (setting [7]) is 6%; in assay [1] (setting [8]), 91% (active); in assay [1] (at 50.0 µM) it was 3.4%; in assay [2] (setting [7]), 7%; in assay [2] (setting [8]), 92% (active); in assay [2] (at 50.0 µM), 49.5%. Besides, the growth inhibition in assay [3] (setting [7]) was 11%; in assay [3] (setting [8]), 96% (active); in assay [3] (at 50.0 µM), 45%; in assay [4] (setting [7]), 11%; in assay [4] (setting [8]) it was 71% (active); in assay [4] (at 50.0 µM), 49.3%. Also, the growth inhibition in assay [5] (setting [7]) is 9%; in assay [5] (setting [8]), 94% (active); in assay [5] (at 50.0 µM) it was 95.9% (active); in assay [6] (setting [7]), 6%; in assay [6] (setting [8]), 97% (active); in assay [6] (at 50.0 µM), 51.5%.
Turning to `Nc1nnc(-c2cc(=O)c3cc(Cl)ccc3o2)s1`, the growth inhibition is -1% in assay [1] (setting [7]); 13% in assay [1] (setting [8]); 60% in assay [1] (at 50.0 µM); -1% in assay [2] (setting [7]); 8% in assay [2] (setting [8]); 20.4% in assay [2] (at 50.0 µM). Also, the growth inhibition in assay [3] (setting [7]) was -2%; in assay [3] (setting [8]), 6%; in assay [3] (at 50.0 µM), 20.1%; in assay [4] (setting [7]), -2%; in assay [4] (setting [8]), 11%; in assay [4] (at 50.0 µM), 10.7%. In addition, the growth inhibition was 3% in assay [5] (setting [7]); 11% in assay [5] (setting [8]); 22.4% in assay [5] (at 50.0 µM); -1% in assay [6] (setting [7]); 10% in assay [6] (setting [8]); 10.4% in assay [6] (at 50.0 µM).
Regarding `CC1=C(C)C1[N+](=O)[O-]`, the growth inhibition was 45% in assay [1] (setting [7]); 94% (active) in assay [1] (setting [8]); 78% (active) in assay [1] (at 50.0 µM); 35% in assay [2] (setting [7]); 97% (active) in assay [2] (setting [8]); 79.8% (active) in assay [2] (at 50.0 µM). The growth inhibition in assay [3] (setting [7]) was 44%; in assay [3] (setting [8]) it was 98% (active); in assay [3] (at 50.0 µM), 69%; in assay [4] (setting [7]) it was 25%; in assay [4] (setting [8]), 68%; in assay [4] (at 50.0 µM) it was 24.4%. Moreover, the growth inhibition in assay [5] (setting [7]) is 49%; in assay [5] (setting [8]) it was 97% (active); in assay [5] (at 50.0 µM), 65.7%; in assay [6] (setting [7]), 64%; in assay [6] (setting [8]) it was 95% (active); in assay [6] (at 50.0 µM), 62.9%.
For `O=C(CBr)Nc1ccc(Cc2ccc(NC(=O)CBr)cc2)cc1`, the growth inhibition is 11% in assay [1] (setting [7]); -4% in assay [1] (setting [8]); 97.3% (active) in assay [1] (at 50.0 µM); 20% in assay [2] (setting [7]); 0% in assay [2] (setting [8]); 98.7% (active) in assay [2] (at 50.0 µM). Further, the growth inhibition in assay [3] (setting [7]) was 35%; in assay [3] (setting [8]), -4%; in assay [3] (at 50.0 µM), 98.2% (active); in assay [4] (setting [7]) it was 24%; in assay [4] (setting [8]), -2%; in assay [4] (at 50.0 µM), 97.1% (active). The growth inhibition in assay [5] (setting [7]) was 17%; in assay [5] (setting [8]), 0%; in assay [5] (at 50.0 µM), 98.1% (active); in assay [6] (setting [7]) it was 25%; in assay [6] (setting [8]), 1%; in assay [6] (at 50.0 µM), 97.2% (active).
On to `FC(F)(F)c1ccccc1NC(=S)SCc1ccc(Cl)cc1`, for which the growth inhibition in assay [1] (setting [7]) was 3%; in assay [1] (setting [8]), 53%; in assay [1] (at 50.0 µM), 97% (active); in assay [2] (setting [7]) it was -2%; in assay [2] (setting [8]) it was 95% (active); in assay [2] (at 50.0 µM), 97.2% (active). Also, the growth inhibition is 1% in assay [3] (setting [7]); 94% (active) in assay [3] (setting [8]); 99.2% (active) in assay [3] (at 50.0 µM); -3% in assay [4] (setting [7]); 69% in assay [4] (setting [8]); 98.5% (active) in assay [4] (at 50.0 µM). Moreover, the growth inhibition was 14% in assay [5] (setting [7]); 90% (active) in assay [5] (setting [8]); 97.4% (active) in assay [5] (at 50.0 µM); -3% in assay [6] (setting [7]); 83% (active) in assay [6] (setting [8]); 99.2% (active) in assay [6] (at 50.0 µM).
Turning to `O=C(Oc1ccc(Cl)cc1)Oc1ccc(Cl)cc1`, the growth inhibition is -13% in assay [1] (setting [7]); 16% in assay [1] (setting [8]); 3.55% in assay [1] (at 50.0 µM); -10% in assay [2] (setting [7]); 4% in assay [2] (setting [8]); 16.7% in assay [2] (at 50.0 µM). Besides, the growth inhibition in assay [3] (setting [7]) was 0%; in assay [3] (setting [8]), 25%; in assay [3] (at 50.0 µM), 14.3%; in assay [4] (setting [7]), -2%; in assay [4] (setting [8]) it was 36%; in assay [4] (at 50.0 µM) it was 16.9%. Moreover, the growth inhibition in assay [5] (setting [7]) was -1%; in assay [5] (setting [8]), -23%; in assay [5] (at 50.0 µM), 18.3%; in assay [6] (setting [7]) it was 6%; in assay [6] (setting [8]) it was 12%; in assay [6] (at 50.0 µM) it was 17.1%.
In the case of `Cc1cc(NS(=O)(=O)c2ccc(NCc3c4ccccc4nc4cc(Cl)ccc34)cc2)no1`, the growth inhibition is 26% in assay [1] (setting [7]); 97% (active) in assay [1] (setting [8]); 98.2% (active) in assay [1] (at 50.0 µM); 22% in assay [2] (setting [7]); 99% (active) in assay [2] (setting [8]); 98.5% (active) in assay [2] (at 50.0 µM). The growth inhibition in assay [3] (setting [7]) was 27%; in assay [3] (setting [8]) it was 99% (active); in assay [3] (at 50.0 µM), 98.5% (active); in assay [4] (setting [7]), 6%; in assay [4] (setting [8]) it was 97% (active); in assay [4] (at 50.0 µM) it was 97.3% (active). Moreover, the growth inhibition in assay [5] (setting [7]) was 25%; in assay [5] (setting [8]) it was 99% (active); in assay [5] (at 50.0 µM) it was 96.2% (active); in assay [6] (setting [7]), 9%; in assay [6] (setting [8]) it was 97% (active); in assay [6] (at 50.0 µM) it was 98.2% (active).
